Compound activity: PubChem BioAssay, National Center for Advancing Translational Sciences (NCATS)
VDR inh: vitamin D3 receptor (human) inhibition; P11473; VDR-SRC2-3 peptide fluorescence polarization, 2 h; Potency, µM, usual class: inhibitors; actives 0.93% (n = 400,000); AID 504847
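Compounds are added to VDR with labelled SRC2-3 coactivator peptide and held 2 h at room temperature. Inhibition of the VDR–peptide interaction is then read as a change in fluorescence polarization.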
MBNL1 CUG block: inhibitors of human MBNL1 binding to CUG repeat RNA; Potency, µM (series often up to 57.5 µM), actives largely listed as inhibitors; actives 0.036% (n = 280,000); TR-FRET MBNL1-His/biotin-(CUG)12 binding, 665/545 ratio; active means well fitted inhibition curve with a large enough effect in the signal ratio, with a control signal flat, not every such curve was filed as active; inconclusive means small, poorly fitted or top-dose-only effect, or effect the other way, or a change in a side signal; inactive means no such curve, though single readings can be large or run the other way; the % refers to the signal ratio
Target sequence (Q9NR56 whole entry, looked up): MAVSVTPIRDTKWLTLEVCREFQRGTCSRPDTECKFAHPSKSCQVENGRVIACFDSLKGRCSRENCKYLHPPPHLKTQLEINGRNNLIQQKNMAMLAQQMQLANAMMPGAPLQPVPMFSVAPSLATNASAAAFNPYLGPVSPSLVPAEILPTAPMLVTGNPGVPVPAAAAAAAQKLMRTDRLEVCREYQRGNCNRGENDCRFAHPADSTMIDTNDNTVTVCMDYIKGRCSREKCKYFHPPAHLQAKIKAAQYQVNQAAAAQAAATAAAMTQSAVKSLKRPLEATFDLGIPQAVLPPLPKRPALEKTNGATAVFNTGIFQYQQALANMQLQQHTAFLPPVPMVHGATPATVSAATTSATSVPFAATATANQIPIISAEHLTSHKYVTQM
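TR-FRET between His-tagged MBNL1 and biotin-(CUG)12 RNA, detected with Tb anti-His antibody (0.055 ng/ul) and streptavidin-XL665 (5 nM), 60 min at room temperature. Compounds titrated 92 nM to 58 uM; 665/545 nm ratio normalized to buffer and complex controls.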
KCNH2 3.1 inh: inhibitors of human KCNH2 3.1 potassium channel isoform | actives 0.95% (n = 340,000) | activity change, % (tested at about 1.8 µM) | U2OS KCNH2 3.1, thallium flux FluxOr; stronger effect = lower value | AID 720553;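 active means maximum activity change below -70%; inconclusive means maximum activity change from -70% to -50%; inactive means maximum activity change above -50%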;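 further: thallium influx rate constant from kinetic fluorescence after stimulation buffer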
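Kinetic fluorescence (2 min after stimulation buffer) measures Tl+ influx through KCNH2 3.1 expressed by viral transduction in U2OS cells; the rate constant is normalized against DMSO controls serving as positive and negative references.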
PLK1 PBD block: inhibitors of human PLK1 polo-box domain binding; P53350; Plk1 PBD binding of FITC phosphopeptide, fluorescence polarization; Potency, µM, hits mostly inhibitors; actives 2.8% (n = 360,000); further: series mostly up to about 57 µM; nearly all actives have a fitted effect of over 65% in size
CBFb-RUNX1 inh: blocks binding between human CBF-beta and RUNX1; Potency, µM (series often up to 59.8 µM), usual class: inhibitors; Q01196+Q13951; AlphaScreen CBFb-His/RUNX1-biotin binding, biochemical; 230,000 tested, under 10 active
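Proteins preincubated together for 20 min at RT before compound addition; 15 min later, nickel and streptavidin beads were added and left 90 min prior to AlphaScreen measurement.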
hERG WT inh: inhibitors of human wildtype KCNH2 potassium channel; Q12809; U2OS, BacMam KCNH2, thallium flux FluxOr; stronger effect = lower value; activity change, % at 1.84 µM; actives 0.37% (n = 340,000); AID 720551;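 active means maximum activity change below -70%; inconclusive means maximum activity change between -70% and -50%; inactive means maximum activity change above -50%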
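U2OS cells were transduced with wild-type KCNH2 virus (2.03 x 10^8 / mL) for 4 h at room temperature, then cultured overnight at 37 C. Thallium flux was read with FluxOr dye. Rate constants were normalized to DMSO controls.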
Of the large screens only hits and unclear results are named; the others gave an inactive call. Hits are enriched below; roughly 3.8% of the tested compounds scored in any of these assays. Unless noted, the call rests on the fitted dose curve; in most records, active means well fitted curve in the direction sought with a large enough effect; inconclusive means small, poorly fitted or top-dose-only effect, or another doubt; inactive means no such curve, though single readings can be large; an effect the other way counts as inactive or inconclusive.

COC(=O)/C(=C1\OC(=O)C(c2ccccc2)C1=O)c1ccccc1 (stereo unspecified)	none (no result: MBNL1 CUG block, KCNH2 3.1 inh, PLK1 PBD block, CBFb-RUNX1 inh, hERG WT inh)
Cc1cc(OC(C)C(=O)NCc2ccncc2)c2c(C)cc(=O)oc2c1 (stereo unspecified)	PLK1 PBD block inconclusive (no result: CBFb-RUNX1 inh)
Cc1cc([N+](=O)[O-])ccc1NC(c1nnc(-c2ccccc2)o1)c1ccccc1F (stereo unspecified)	none (no result: MBNL1 CUG block, KCNH2 3.1 inh, PLK1 PBD block, CBFb-RUNX1 inh, hERG WT inh)
COC(=O)CN1C(=O)C(C)(C)c2cc(S(=O)(=O)Nc3ccc(C(C)C)cc3)ccc21	none (no result: MBNL1 CUG block, KCNH2 3.1 inh, PLK1 PBD block, CBFb-RUNX1 inh, hERG WT inh)
CC1(C)Cc2c(C#N)c(OCC(=O)c3ccc(Cl)cc3)nc(-c3ccoc3)c2CO1	none
CCOc1ccc(NC(=O)c2ccc(F)c(S(=O)(=O)N3CCN(c4ccccn4)CC3)c2)cc1	KCNH2 3.1 inh -71
O=C1c2ccccc2C(=O)N1/N=C/c1ccc(O)c(O)c1O	VDR inh 79.4µM, MBNL1 CUG block inconclusive, PLK1 PBD block 13.4µM (no result: CBFb-RUNX1 inh)
COc1ccc(OC)c2sc(N3CCN(C(=O)c4ccc5c(c4)CCCC5)CC3)nc12	none (no result: MBNL1 CUG block, KCNH2 3.1 inh, PLK1 PBD block, CBFb-RUNX1 inh, hERG WT inh)
CC(C)CC1=C/C(=C/c2ccc(-c3ccccc3)o2)C(=O)O1	VDR inh inconclusive, PLK1 PBD block 11µM, CBFb-RUNX1 inh inconclusive
Nc1nnc(Cc2ccc(Cl)c(Cl)c2)s1	none
CCCCN(Cc1ccccc1)S(=O)(=O)c1cc(Br)cc2c1N(C(C)=O)CC2	none (no result: MBNL1 CUG block, KCNH2 3.1 inh, PLK1 PBD block, CBFb-RUNX1 inh, hERG WT inh)
COc1ccccc1-n1ccnc1SCC(=O)NCc1ccco1	VDR inh inconclusive, PLK1 PBD block 24µM (no result: MBNL1 CUG block)
CCOC(=O)c1cnc2c(Cl)cc(Cl)cc2c1NCCCN1CCOCC1	PLK1 PBD block 13µM (no result: CBFb-RUNX1 inh)
Cc1ccc(SCC(c2ccccc2)N2CCN(CC(C)C)CCC2=O)cc1 (stereo unspecified)	none (no result: MBNL1 CUG block, KCNH2 3.1 inh, PLK1 PBD block, hERG WT inh)
O=[N+]([O-])c1cccc(S(=O)(=O)Nc2nc3ccccc3nc2Nc2cccc(S(=O)(=O)N3CCCCC3)c2)c1	PLK1 PBD block 24µM
O=C(COC(=O)c1ccccc1)Nc1cccc(S(=O)(=O)NC2=NCCCCC2)c1	PLK1 PBD block 27µM
COc1cccc(OCc2nc3ccccc3n2Cc2ccccc2C)c1	none (no result: MBNL1 CUG block, KCNH2 3.1 inh, PLK1 PBD block, CBFb-RUNX1 inh, hERG WT inh)
O=C(Nc1nnc(-c2ccc3c(c2)CCCC3)o1)c1ccc(Cl)cc1Cl	PLK1 PBD block 21µM
CN(Cc1cn(C)nc1-c1ccc(Oc2ccccc2)cc1)Cc1cnc2ccccn12	none
O=C(CSc1ccccc1)N1CCN(S(=O)(=O)c2ccccc2)CC1	PLK1 PBD block 11.9µM (no result: KCNH2 3.1 inh, CBFb-RUNX1 inh)
COc1ccc(C(=O)/C=C/c2ccc(OC)c(O)c2)c(F)c1	VDR inh 89.1µM
CC1c2ccccc2CN1CC1=NCCN1 (stereo unspecified)	none (no result: MBNL1 CUG block, KCNH2 3.1 inh, PLK1 PBD block, hERG WT inh)
Cc1ccc2c(c1)cc(CN(Cc1ccc3c(c1)OCO3)C(=O)c1cnccn1)c1nnnn12	KCNH2 3.1 inh -96, PLK1 PBD block inconclusive
O=C(NC1CCCCC1)c1ccc2c(c1)sc1nc(-c3ccccc3)cn12	none (no result: MBNL1 CUG block, KCNH2 3.1 inh, PLK1 PBD block, CBFb-RUNX1 inh, hERG WT inh)
CCN(CC)c1ccc(NC(=O)Cn2cc3c(n2)CCCC3)c(C)c1	none (no result: MBNL1 CUG block, KCNH2 3.1 inh, PLK1 PBD block, CBFb-RUNX1 inh, hERG WT inh)
O=C1CCC(c2ccccc2)c2ccccc21 (stereo unspecified)	none (no result: MBNL1 CUG block, CBFb-RUNX1 inh)
N#CC1C(=O)c2ccccc2C1c1ccccc1 (stereo unspecified)	VDR inh 45µM, PLK1 PBD block 30µM (no result: MBNL1 CUG block, CBFb-RUNX1 inh)
C[Si](C)(C/C=C/CC[C@H](O)C1=CCCCC1=O)c1ccccc1	none (no result: MBNL1 CUG block, KCNH2 3.1 inh, PLK1 PBD block, hERG WT inh)
COc1cc2c(cc1OC)C1O[C@](CCCCN3C(=O)c4ccccc4C3=O)(C2)Oc2c1c(=O)oc1ccc(F)cc21	none (no result: VDR inh, KCNH2 3.1 inh, PLK1 PBD block, CBFb-RUNX1 inh, hERG WT inh)
N#Cc1c(-c2cccnc2)c2c([nH]c1=S)CCCC2	PLK1 PBD block 12µM
Cc1ccccc1-c1noc(-c2ccc(NCC3CCCO3)c([N+](=O)[O-])c2)n1 (stereo unspecified)	none (no result: MBNL1 CUG block, KCNH2 3.1 inh, PLK1 PBD block, CBFb-RUNX1 inh, hERG WT inh)
CN1CCN(c2ccc(NC(=O)c3ccc(-c4ccc(Cl)cc4)o3)cc2)CC1	MBNL1 CUG block inconclusive, KCNH2 3.1 inh -94.8 (no result: CBFb-RUNX1 inh)
COc1cc(C(=O)Nc2ccc3c(c2)C(=O)c2ccccc2C3=O)cc(OC)c1OC	none (no result: MBNL1 CUG block)
Cn1c(COc2cccc3cccnc23)nnc1SCC(=O)O	PLK1 PBD block 27µM (no result: hERG WT inh)
COc1cc(/C=C2\SC(=O)N(Cc3ccc(F)cc3)C2=O)cc([N+](=O)[O-])c1O	VDR inh inconclusive, PLK1 PBD block 27µM
COc1cc2c(C)nc3c(c(C)nn3-c3ccccc3)c2cc1OC	KCNH2 3.1 inh -81
